Compound activity as filed in PubChem BioAssay.
In the library only some 2.2% were active in any assay of this set; here they are far more common.
FXN GAA850 act: increases GAA850 frataxin promoter reporter activity | HEK293 lucGAA850 FXN promoter luciferase reporter, 24 h; percent of 10 µM SAHA response | activation, % at 6 µM | actives 0.56% (n = 360,000);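 active = activation above the average of all compounds screened plus 3 SD, cutoff fixed separately per campaign, cut at about 7.5% in these data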;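 note: 0% = DMSO wells and 100% = 10 µM SAHA wells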
Hsp70 activator: switches on Hsp70 transcription; activation, % at 10 µM; HeLa Hsp70 promoter luciferase reporter, luminescence; scaled: vehicle 0, proteasome-inhibitor control 100%; actives 0.04% (n = 200,000);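 active = activation above the mean across all tested compounds plus 3 SD, cutoff set per campaign, cut at about 5.5% in these data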;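 note: 100% = MG132 at 30 µM as the positive control and 0% = DMSO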
GalR3 antag: blocks the human galanin receptor 3. O60755. HEK293 GalR3-CNG cAMP membrane potential fluorescence; galR3 body fused to GalR1 C-terminus. inhibition, % at 3 µM. actives 0.44% (n = 360,000). AID 651719;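 active = inhibition above the screen-wide average plus 3 SD, cut at about 13% in these data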;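 note: forskolin and galanin both at EC90 stimulate the cells; cAMP rise reported by CNG channel membrane potential dye signal; 0% = forskolin plus galanin with DMSO and 100% = forskolin alone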
Target sequence (O60755 1-299 limits assumed): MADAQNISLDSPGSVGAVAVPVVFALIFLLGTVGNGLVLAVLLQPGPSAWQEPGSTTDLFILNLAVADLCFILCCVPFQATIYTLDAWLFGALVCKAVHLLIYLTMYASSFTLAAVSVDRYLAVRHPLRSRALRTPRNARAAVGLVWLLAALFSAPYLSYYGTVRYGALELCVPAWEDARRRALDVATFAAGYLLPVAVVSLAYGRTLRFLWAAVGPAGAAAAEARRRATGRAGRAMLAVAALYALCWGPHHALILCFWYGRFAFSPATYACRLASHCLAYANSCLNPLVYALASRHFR
HIF activator: HIF pathway transcriptional activation. U2OS HRE-luciferase reporter, luminescence; normalized: DMSO 0%, desferrioxamine 100%. activation, % at 7.5 µM (by protocol). actives 0.32% (n = 300,000). AID 1910;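 active = mean activation of at least 10% of the iron chelator positive control signal, with at least half of replicates also reaching 10%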
SMARCA2 act: increases SMARCA2 function in MMTV reporter cells | MG213 cells, MMTV-luciferase reporter, dexamethasone, overnight | activation, % at 9.1 µM | actives 1% (n = 370,000) | AID 652017; in the data active = activation above about 7.8%;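 note: 0% = vehicle wells and 100% = reference activator wells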
* marks the source's active call; other numbers are inactive results; · = no result given.

SMILES | FXN GAA850 act | Hsp70 activator | GalR3 antag | HIF activator | SMARCA2 act
COc1cccc2c1C(=O)c1c(O)c3c(c(O)c1C2=O)C[C@@](O)(C(C)=O)C[C@@H]3O[C@H]1C[C@H](N)[C@H](O)[C@H](C)O1 | -15 | 12* | · | · | -15
COCCNC(=O)C(=O)NCC1OCCN1S(=O)(=O)c1cc(F)ccc1F (stereo not given) | 0 | · | -1 | 17* | -3
COc1ccc(C(=O)OCCN2CCN(C3CN(Cc4cn(Cc5cccc(F)c5)nn4)S(=O)(=O)C3)CC2)cc1OC (stereo not given) | · | · | · | · | -2
NC(=S)N/N=C/c1coc2cc(Br)ccc2c1=O | 2 | · | 2 | 1 | -5
Cc1ccc(S(=O)(=O)/N=S(/C)c2ccccc2)cc1 (stereo not given) | 1 | 0 | 4 | 0 | -2
O=S1(=O)c2c(cccc2N2CCSCC2)Oc2ccccc2CN1Cc1cn(Cc2ccccc2C(F)(F)F)nn1 | · | · | · | · | -2
CCOc1ccc(CCNC(=O)c2cc([N+](=O)[O-])ccc2N2CCOCC2)cc1OCC | -5 | · | -3 | 1 | 7.9*
CC(C)CC(NC(=O)OCc1ccccc1)C(=O)NCC(=O)NCC(=O)OCc1ccccc1 (stereo not given) | · | · | -8 | · | -2
COc1ccc(-n2c(N)c(C(=O)NCc3ccco3)c3nc4ccccc4nc32)cc1OC | 3 | 0 | -6 | 0 | 8.4*
O=C(NC(=S)N1CCN(c2nc(-c3ccccc3)cs2)CC1)c1cncc(Br)c1 | 1 | 0 | -6 | -1 | 9.8*
O=C(C1CCCN(Cc2ccccc2F)C1)N1CCc2ccccc2C1 (stereo not given) | 0 | · | -4 | 108* | -3
Cc1ccccc1-n1c(=O)n(Cc2ccc(C(=O)O)cc2)c(=O)c2[nH]cnc21 | 1 | · | -3 | 37* | -1
C=CCn1c(SCC(=O)Nc2ccc(F)cc2F)nc2c([nH]c3ccccc32)c1=O | 2 | · | 3 | 0 | -2
CCn1c(Cc2cccs2)nnc1SCC(=O)Nc1ccccc1-c1ccccc1 | · | · | · | · | 3
COCC(=O)N(C)[C@H]1C[C@H]2c3[nH]c4cccc(-c5cccc(F)c5)c4c3CCN2C(=O)[C@H]1[C@H](C)O | · | · | · | · | 2
COc1cccc2sc3ccc(NCCC4CCCN4C)cc3c(=O)c12 (stereo not given) | 2 | · | -6 | 0 | 0
O=C(O)c1cccc2c(/C=N/Nc3ccccn3)c[nH]c12 | 0 | · | · | 1 | ·
O=C(Nc1ccccc1)N1CCCN(c2nccc(C(F)(F)F)n2)CC1 | 0 | · | -2 | -1 | 7.8*
CCCCCCCCNS(=O)(=O)/C=C/c1ccccc1CNC(=O)OC(C)(C)C | · | · | · | · | -5
Cc1ccc(-c2cc(C#N)c3n(c2=O)CCC3)cc1 | · | · | · | · | -1
O=C1NC2c3ccccc3CC2O1 (stereo not given) | 0 | · | 5 | 0 | 1
CCc1nnc(N/N=C/c2ccccc2Cl)n1N | 2 | 0 | -2 | 2 | -3
COC(=O)CSc1nnc(-c2ccc(NS(=O)(=O)c3ccc(C)c(C)c3)cc2)o1 | · | · | · | · | -3
COc1ccccc1C/C(N)=N/OC(=O)c1ccc(C)c([N+](=O)[O-])c1 | 0 | 0 | -4 | 0 | -3
Cc1ccc(/C(N)=N/OC(=O)c2ccc(F)cc2)cc1 | 4 | 0 | -4 | 5 | 7.8*
SMILES | FXN GAA850 act | Hsp70 activator | GalR3 antag | HIF activator | SMARCA2 act
Cc1ccc(NC(=O)CSc2nnc3ccccn23)c(Cl)c1 | 2 | · | -8 | · | 7.9*
CCOC(=O)c1sc(N(Cc2ccccc2)C(=O)COC(=O)c2ccc(O)cc2)nc1C | -9 | 0 | -6 | 10.0* | -4
Cc1ccc(-n2nnc(-c3cc4ccccc4n3C)n2)cc1 | 3 | 0 | -4 | 1 | 6
CS(=O)(=O)c1cccc(C(=O)N(CCc2ccccc2)Cc2cccs2)c1 | -1 | · | -10 | 15* | -1
COC(=O)Cc1ccc(NC(=S)NC(C)(C)C)cc1 | 0 | 0 | 5 | 25* | 2
COc1ccc(NC(=O)CCCn2c(=O)oc3ccccc32)cc1Cl | 7 | 0 | 1 | 0 | 7.8*
COC(=O)[C@]12C[C@H](CC(=O)NCc3ccc(C)o3)C(=O)N(CCc3ccc(OC)c(OC)c3)C1=C[C@H](C1CCCC1)O[C@@H]2C | · | · | · | · | 4
